Reference: the supplement of paper PMC10981050
Where “and” joins values, the source holds several entries; their conditions need not be identical. Equal entries are not always repeated. Structures can show the parent of a compound that is named as a salt.

Tests used:
Assay in all cases: cell viability relative to vehicle control; higher = less cytotoxic
Settings in all cases: 10 µM
K562 = system: K562
Summary of the method: (§1)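 Mutant clones made by CRISPR editing and their isogenic wild-type counterparts, from four leukaemia lines, were exposed to a single 10 µM dose of each library compound for 48 h. The supernatant was then removed and CellTiter-Glo luminescence was read. Viability was reported as percent of the on-plate vehicle control.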

MARIMO = system: MARIMO
Summary of the method: as §1

MOLM14 = system: MOLM14
Summary of the method: as §1

OCI-AML2 = system: OCI-AML2
Summary of the method: as §1

Row | SMILES | cell viability (K562; SRSF2 genotype: SRSF2 P95H/wt) | cell viability (K562; SRSF2 genotype: SRSF2 wt/wt) [%] | cell viability (MARIMO; SRSF2 genotype: SRSF2 P95H/wt) [%] | cell viability (MARIMO; SRSF2 genotype: SRSF2 wt/wt) [%] | cell viability (MOLM14; SRSF2 genotype: SRSF2 P95H/wt) [%] | cell viability (MOLM14; SRSF2 genotype: SRSF2 wt/wt) [%] | cell viability (OCI-AML2; SRSF2 genotype: P95H/wt) [%] | cell viability (OCI-AML2; SRSF2 genotype: wt/wt) [%]
1 | Cc1coc2c1C(=O)C(=O)c1c-2ccc2c(C)cccc12 [Tanshinone I] | 66.7% and 48.1% | 41.4 | 70.6 | 63.4 | 76.1 | 48.3 | 57.5 | 60
2 | COc1ccc(/C=C/c2cc(O)cc(O[C@@H]3O[C@H](CO)[C@@H](O)[C@H](O)[C@H]3O)c2)cc1O [Rhapontin] | 86.2% and 86.1% | 92.3 | 85.4 | 99.8 | 90.7 | 99.3 | 89.1 | 95.5
3 | O=c1cc(-c2ccccc2)oc2c1ccc1ccccc12 [alpha-Naphthoflavone] | 94.2% and 87.3% | 95.9 | 90.5 | 96.5 | 117 | 109 | 86.5 | 99.7
4 | COC(=O)C1=CO[C@@H](O[C@@H]2O[C@H](CO)[C@@H](O)[C@H](O)[C@H]2O)[C@@H]2[C@@]3(C)O[C@H]3[C@@H](O)[C@]12O [Sesamoside] | 101% and 102% | 104 | 102 | 98.4 | 109 | 105 | 104 | 107
5 | OCCn1cc(-c2cnc3nnn(Cc4ccc5ncccc5c4)c3n2)cn1 | 96.9% and 99.3% | 104 | 105 | 102 | 99.4 | 100 | 97.9 | 97.9
6 | C=C1/C(=C\C=C2/CCC[C@]3(C)[C@@H]([C@H](C)/C=C/[C@@H](O)C4CC4)CC[C@@H]23)C[C@@H](O)C[C@@H]1O [Calcipotriene] | 75.3% and 84.2% | 79.8 | 65 | 65.3 | 66.8 | 63.6 | 79.2 | 96.1
7 | O=[N+]([O-])c1ccc(Sc2cccc[n+]2[O-])c2nonc12 | 0.23% and 0.26% | 0.23 | 0.65 | 0.24 | 0.22 | 0.25 | 0.28 | 0.27
8 | Cc1cccc(N(C)C(=S)Oc2ccc3ccccc3c2)c1 [Tolnaftate] | 99.7% and 106% | 91.9 | 89.3 | 109 | 96.9 | 101 | 106 | 109
9 | C=CC[C@@H]1/C=C(\C)C[C@H](C)C[C@H](OC)[C@H]2O[C@@](O)(C(=O)C(=O)N3CCCC[C@H]3C(=O)O[C@H](/C(C)=C/[C@@H]3CC[C@@H](O)[C@H](OC)C3)[C@H](C)[C@@H](O)CC1=O)[C@H](C)C[C@@H]2OC [Tacrolimus (FK506)] | 90.3% and 93.4% | 84.9 | 94.3 | 97.2 | 92.2 | 96.3 | 91.4 | 98.2
10 | O=C(Nc1ccc(OC(F)(F)Cl)cc1)c1cnc(N2CC[C@@H](O)C2)c(-c2cc[nH]n2)c1 [Asciminib (ABL001)] | 12.7% and 19% | 17.1 | 68.4 | 64.5 | 92 | 87.7 | 41.2 | 55
11 | CCCC(CCC)C(=O)O [Valproic acid sodium salt (Sodium valproate)] | 95% and 89.8% | 102 | 84.2 | 91.5 | 93.2 | 93.7 | 89.8 | 95.9
12 | COc1ccc(C2CC(=O)c3c(O)cc(OC4OC(COC5OC(C)C(O)C(O)C5O)C(O)C(O)C4O)cc3O2)cc1 (centres undefined) [Didymin] | 107% and 103% | 112 | 108 | 105 | 106 | 111 | 104 | 103
13 | O=C(O)Cc1cccc(OCCCN(Cc2cccc(C(F)(F)F)c2Cl)CC(c2ccccc2)c2ccccc2)c1 | 98.2% and 93.9% | 92.9 | 97.9 | 113 | 88.6 | 96.7 | 90.9 | 98.5
14 | O=C(NO)c1cccc(C(=O)NCCc2ccccc2)c1 | 91% and 97.1% | 101 | 91.9 | 86.8 | 89.6 | 94.3 | 90.7 | 93.3
15 | CC1CNC(=O)NC1=O (centres undefined) [Dihydrothymine] | 102% and 110% | 97.3 | 96.7 | 108 | 97.7 | 103 | 94 | 105
16 | CC1(C)CC[C@]2(C(=O)O)CC[C@]3(C)C(=CC[C@@H]4[C@@]5(C)CC[C@H](O)C(C)(C)[C@@H]5CC[C@]43C)[C@@H]2C1 [Oleanolic Acid (Caryophyllin)] | 96.5% and 91.2% | 87.9 | 80.7 | 82.8 | 85.6 | 94.7 | 66.8 | 82.7
17 | NC(C=O)C(O)C(O)C(O)CO (centres undefined) [Glucosamine sulfate] | 99.5% and 102% | 100 | 101 | 105 | 104 | 108 | 104 | 104
18 | CC(/C=C/C=C(\C)C(=O)O[C@@H]1O[C@H](CO[C@@H]2O[C@H](CO)[C@@H](O)[C@H](O)[C@H]2O)[C@@H](O)[C@H](O)[C@H]1O)=C\C=C\C=C(C)\C=C\C=C(/C)C(=O)O[C@@H]1O[C@H](CO[C@@H]2O[C@H](CO)[C@@H](O)[C@H](O)[C@H]2O)[C@@H](O)[C@H](O)[C@H]1O [Crocin] | 101% and 100% | 99.8 | 95.6 | 100 | 95.2 | 102 | 107 | 102
19 | C[C@]12CC[C@@H]3c4ccc(O)cc4C[C@@H](CCCCCCCCC[S+]([O-])CCCC(F)(F)C(F)(F)F)[C@H]3[C@@H]1CC[C@@H]2O (some centres undefined) [Fulvestrant (Faslodex)] | 86% and 87.5% | 79.5 | 77.1 | 87 | 93.1 | 89.1 | 91.4 | 96.7
20 | Cc1n[nH]c2ncc(C(=O)N3CCC[C@H]3c3ccc(Cl)cc3)cc12 | 101% and 98.5% | 99.8 | 101 | 128 | 88.8 | 105 | 91.4 | 92.8
21 | CC(C)n1c([C@H](C)Nc2ncnc(N)c2C#N)cc2cccc(-c3ccc(=O)n(C)c3)c2c1=O | 71.2% and 78.7% | 68.5 | 46.7 | 34 | 20.9 | 22.6 | 5.13 | 19.1
22 | COc1cccc2c1C(=O)c1c(O)c3c(c(O)c1C2=O)CC(O)(C(=O)CO)CC3OC1CC(N)C(O)C(C)O1 (centres undefined) [Doxorubicin (Adriamycin) HCl] | 4.96% and 11.8% | 6.38 | 5.57 | 2.71 | 1 | 0.45 | 2.05 | 12.5

Row | SMILES | cell viability (K562; SRSF2 genotype: SRSF2 P95H/wt) | cell viability (K562; SRSF2 genotype: SRSF2 wt/wt) [%] | cell viability (MARIMO; SRSF2 genotype: SRSF2 P95H/wt) [%] | cell viability (MARIMO; SRSF2 genotype: SRSF2 wt/wt) [%] | cell viability (MOLM14; SRSF2 genotype: SRSF2 P95H/wt) [%] | cell viability (MOLM14; SRSF2 genotype: SRSF2 wt/wt) [%] | cell viability (OCI-AML2; SRSF2 genotype: P95H/wt) [%] | cell viability (OCI-AML2; SRSF2 genotype: wt/wt) [%]
23 | CC(=O)OCC1=C(C(=O)O)N2C(=O)[C@@H](NC(=O)Cc3cccs3)[C@H]2SC1 [Cephalothin] | 94.9% and 98.7% | 96.1 | 95.8 | 100 | 94.7 | 101 | 95.1 | 104
24 | Cc1cc(C)cc(NC(=O)Cc2ccc(OC(C)(C)C(=O)O)cc2)c1 [Efaproxiral sodium] | 102% and 99.1% | 99.9 | 109 | 119 | 110 | 103 | 106 | 116
25 | OCCOCCN1CCN(C2=Nc3ccccc3Sc3ccccc32)CC1 [Quetiapine fumarate (Seroquel)] | 91.1% and 95.4% | 96.3 | 85.8 | 95.8 | 90 | 94.9 | 74.6 | 87
26 | CNC(=O)[C@H](Cc1c[nH]c2ccccc12)NC(=O)[C@@H](CC(=O)NO)CC(C)C [Ilomastat (GM6001, Galardin)] | 101% and 105% | 95.8 | 95.7 | 97.5 | 88.2 | 97.8 | 113 | 112
27 | COC(=O)Nc1ccc(-c2nc(N3CCOCC3)c3cnn(C4CCN(C(=O)OC)CC4)c3n2)cc1 | 43.8% and 55.5% | 48.8 | 53.5 | 52 | 40.9 | 34.3 | 33.9 | 32.9
28 | CCOC(=O)[C@H](CCc1ccccc1)N[C@@H](C)C(=O)N1Cc2ccccc2C[C@H]1C(=O)O [Quinapril hydrochloride (Accupril)] | 97.3% and 108% | 106 | 102 | 106 | 104 | 103 | 107 | 104
29 | O=C1CN(/N=C/C=C/c2ccc([N+](=O)[O-])o2)C(=O)N1 [Furagin] | 105% and 103% | 104 | 93.7 | 107 | 105 | 108 | 101 | 108
30 | CC(=O)O[C@H]1CC(=O)OC(C)(C)[C@@H]2CC(=O)[C@]3(C)[C@H](CC[C@@]4(C)[C@@H](c5ccoc5)OC(=O)[C@H]5O[C@]543)[C@@]12C [Nomilin] | 101% and 95.9% | 97.8 | 87.1 | 105 | 99.2 | 104 | 94.8 | 101
31 | Cc1cc(C(N)=O)ccc1-n1c(CCC(=O)O)ccc1-c1ccc(-n2ccnc2)cc1 | 101% and 109% | 108 | 105 | 98 | 105 | 108 | 109 | 124
32 | CCCCCCNC(=O)n1cc(F)c(=O)[nH]c1=O [Carmofur] | 96% and 94.6% | 82 | 74.1 | 81 | 42.2 | 27.3 | 57.9 | 58.3
33 | CCCN[C@H]1CCc2nc(N)sc2C1 [Pramipexole (Mirapex)] | 102% and 81.8% | 83.3 | 81.9 | 83.9 | 71.3 | 84.3 | 80.9 | 87.8
34 | CC(C)C[C@H](NC(=O)[C@@H](NC(=O)c1cccc(-c2ccccc2)n1)[C@@H](C)O)B(O)O | 2.12% and 2.65% | 3.78 | 0.85 | 2.98 | 0.49 | 0.44 | 0.41 | 2.11
35 | N=C(NCCCCCCNC(=N)NC(=N)Nc1ccc(Cl)cc1)NC(=N)Nc1ccc(Cl)cc1 [Chlorhexidine] | 14.9% and 12% | 23 | 39.3 | 34.6 | 5.12 | 4.9 | 2.08 | 6.07
36 | CN(CCNc1ccnc2cc(Cl)ccc12)CCNc1ccnc2cc(Cl)ccc12 | 17.1% and 23.8% | 18.8 | 19.4 | 11.8 | 0.51 | 0.43 | 0.35 | 0.6
37 | COc1ccc(S(=O)(=O)Nc2cccnc2Nc2ccc(O)cc2)cc1 | 16.4% and 39.8% | 36.7 | 7.19 | 9.01 | 16.8 | 5.56 | 9.51 | 11.2
38 | CC(C)c1cc2c(N3CCN(C4=NCC(C)(C)S4)CC3)ncnc2s1 [MI-3 (Menin-MLL Inhibitor)] | 75.8% and 67.2% | 67.3 | 75.4 | 55 | 72.2 | 72.3 | 40.6 | 45.1
39 | CCNc1nc(Nc2cc(F)c(C(=O)N3CCOCC3)cc2OC)ncc1C(F)(F)F | 102% and 98.9% | 99.2 | 93.3 | 109 | 90 | 103 | 87.8 | 93.7
40 | NC(=O)c1ccccn1 [Picolinamide] | 104% and 95.8% | 100 | 103 | 108 | 101 | 106 | 92.7 | 110
41 | Nc1nonc1C(=Nc1ccc(F)c(Cl)c1)NO | 97% and 107% | 101 | 92 | 97.2 | 93.8 | 100 | 98.2 | 111
42 | CCOP(=O)(OCC)C(=Cc1cc(C(C)(C)C)c(O)c(C(C)(C)C)c1)P(=O)(OCC)OCC | 77.8% and 87.5% | 84.6 | 90.4 | 93 | 88.8 | 71.6 | 90.9 | 97
43 | CCOC(=O)c1ccc(NC2CCCCC2)c(N)c1 [Ferrostatin-1 (Fer-1)] | 98.7% and 94.8% | 88.4 | 90.6 | 106 | 104 | 102 | 94.3 | 90.4
